This passage reports Inhibition results from ChEMBL document CHEMBL1157539, “Thousands of chemical starting points for antimalarial lead identification” (Nature, 2010).

What is called Inhibition is the percentage by which the read-out fell short of the control. A higher Inhibition goes with strong suppression.

Holding throughout (type): functional
The subject of test [1] is Plasmodium falciparum. As to the kind of experiment: GSK_TCMDC: Inhibition of Plasmodium falciparum 3D7 in whole red blood cells, using parasite LDH activity as an index of growth. Test compounds present at 2uM.
In test [2] the test system is Plasmodium falciparum. Nature of the test: GSK_TCMDC: Inhibition of Plasmodium falciparum Dd2 in whole red blood cells, using parasite LDH activity as an index of growth. Test compounds present at 2uM.
Test [3] concerns HepG2. Nature of the test: GSK_TCMDC: Percent inhibition of human HepG2 cell line. Test compounds present at 10uM.

On to `Cc1cc2c(cc1C(F)(F)F)N(C(=O)Nc1cc(OCCN(C)C)cc(C(F)(F)F)c1)CC2.Cl`, for which the Inhibition in test [1] is 100%; in test [2], 19%; in test [3], 16%.

`O=C(Cc1ccc(-c2ccccc2)cc1)N[C@H]1CCN(Cc2ccc(OCCCN3CCCCC3)cc2)C1`: the Inhibition in test [1] was 99%; in test [2] it was 27%; in test [3], 36%.

Turning to `O=C1NC(C(=O)Nc2ccccc2)C(c2ccccc2)S1` (configuration not stated), the results for the Inhibition in test [1], in test [2] and in test [3] were 95%, 99% and 0%, respectively.

For the compound `Br.CCCCCCCCn1c2c(c(=N)c3c1CCC3)CCCC2`, the Inhibition amounted to 100% in test [1], 100% in test [2] and 57% in test [3].

On to `COc1cccc2c(NCc3ccccc3)nc(NCCCN3CCCCC3C)nc12` (configuration not stated), for which the Inhibition is recorded as 90% in test [1], 2% in test [2] and 20% in test [3].

For the compound `CN(C)c1ccc(C=C2SC(=O)N=C2Nc2ccccc2)cc1`, the Inhibition is on record as 97% in test [1], 96% in test [2] and 42% in test [3].

`O=c1cc(NCCCNCc2cccc(SC(F)(F)F)c2)[nH]c2ccccc12`: the results for the Inhibition in test [1], in test [2] and in test [3] were 100%, 94% and 0%, respectively.

Regarding `Cc1[nH]c(C)c(-c2ccc(-c3ccc(OC(F)(F)F)cc3)cc2)c(=O)c1Cl`, the Inhibition is recorded as 98% in test [1], 97% in test [2] and 24% in test [3].

On to `O=C(Cc1cccc(O)c1)NCC(Cc1ccc(O)cc1)c1ccccc1` (configuration not stated), for which the Inhibition is 91% in test [1], 97% in test [2] and 0% in test [3].

Turning to `CN1CCCC1CNS(=O)(=O)c1ccc(C(=O)NCC2CC2)cc1.O=C(O)C(F)(F)F` (configuration not stated), the Inhibition in test [1] was 91%; in test [2], 0%; in test [3] it was 17%.

Regarding `COc1ccc2[nH]ccc(=NN=Cc3ccc(F)cc3)c2c1`, the Inhibition in test [1] came out at 98%; in test [2], 54%; in test [3] it was 2%.

Take `COc1ccc(CC2(CO)CCN(Cc3ccc(O)c(Cl)c3)CC2)cc1`: the Inhibition was 98% in test [1], 14% in test [2] and 0% in test [3].

In the case of `COc1ccc(-c2ccc(S(=O)(=O)Nc3cc4c(cc3OC(C)C)CCNCC4)cc2)cc1.Cl`, the values for the Inhibition in test [1], in test [2] and in test [3] were 86%, 0% and 16%, respectively.

With `Cc1cc(F)ccc1[C@H]1C[C@H](N2CCOCC2)CCN1C(=O)N(C)[C@@H](C)c1cc(C(F)(F)F)cc(C(F)(F)F)c1.Cl`, the Inhibition in test [1] is given as 100%; in test [2] it was 99%; in test [3], 4%.

Consider `CN(C)CCCNCCS(=O)(=O)c1cccc(Nc2ccc(-c3cccc(N(C)C)c3)cn2)c1`, for which the Inhibition in test [1] came to 98%; in test [2], 0%; in test [3] it was 19%.

With `O=C(Nc1cccc(C(F)(F)F)c1)N1CCOC(CCN2CCC3(CCc4ccccc43)CC2)(c2ccc(Cl)c(Cl)c2)C1` (configuration not stated), the Inhibition in test [1] is given as 99%; in test [2], 70%; in test [3] it was 31%.

In the case of `CCN(C)c1cc(C(=O)N[C@@H](Cc2ccccc2)[C@H](O)CNC(C)(C)c2cccc(OC)c2)cc(N2CCCC2=O)c1`, the Inhibition is reported as 100% in test [1], 81% in test [2] and 0% in test [3].

Turning to `CC(C)Cc1c(O)nc(SCCN2CCOCC2)[nH]c1=O.Cl`, the Inhibition in test [1] stood at 88%; in test [2], 0%; in test [3] it was 19%.

For the compound `O=C(COc1ccc(Cl)c(Cl)c1)NCCCCCN1CCCN(C(=O)Nc2cc(Cl)cc(Cl)c2)CC1.O=C(O)C(F)(F)F`, the figures for the Inhibition in test [1], in test [2] and in test [3] were 89%, 1% and 44%, respectively.

For the compound `COc1cc(NC(=O)c2sc(-c3ccc(Cl)cc3)cc2Cl)ccc1OCCN1CCCC1.O=C(O)/C=C\C(=O)O`, the Inhibition in test [1] was determined as 93%; in test [2], 21%; in test [3], 72%.

Turning to `CCc1nnc2sc(-c3cccc(NC(=O)c4ccc(C)c([N+](=O)[O-])c4)c3)nn12`, the results for the Inhibition in test [1], in test [2] and in test [3] were 82%, 46% and 10%, respectively.

With `CN1CCC(C(=O)Nc2cccc(-c3ccc(-c4nc5cc(C(F)(F)F)ccc5[nH]4)s3)c2)CC1`, the results for the Inhibition in test [1], in test [2] and in test [3] were 100%, 95% and 29%, respectively.

In the case of `COC(=O)c1cccc(NC(=O)NCCNc2ccnc(Nc3ccc(F)cc3)n2)c1`, the Inhibition in test [1] is 93%; in test [2], 5%; in test [3], 10%.

In the case of `COc1cc(C(=O)N2CCN(C(C)C)CC2)ccc1CN(C)CCCCN1CCN(c2cccc(Cl)c2Cl)CC1.Cl`, the Inhibition in test [1] is listed as 100%; in test [2], 98%; in test [3], 79%.

For `Cc1cccc(C(=O)Nc2ccnc(N3CCC(N(C)Cc4cccc(O)c4)CC3)c2)c1.O=C(O)C(F)(F)F`, the Inhibition is given as 95% in test [1], 41% in test [2] and 7% in test [3].

Regarding `O=C(Nc1ccc(-c2ccccc2)cc1)Nc1cccc(Cn2ncc(N3CCCNCC3)c(Cl)c2=O)c1`, the Inhibition in test [1] was found to be 100%; in test [2], 52%; in test [3], 14%.

Take `O=C(N1CCN(c2cccc(C(F)(F)F)c2)CC1)C(Cl)(Cl)Cl`: the results for the Inhibition in test [1], in test [2] and in test [3] were 89%, 35% and 0%, respectively.

For `O=C(/C=C/c1ccc(Cl)c(Cl)c1)NCCCCCN1CCC(c2n[nH]c(-c3ccccc3)c2Br)CC1`, the Inhibition is recorded as 95% in test [1], 23% in test [2] and 100% in test [3].

Take `COCCNCc1ccc(-c2ccccc2CNC2CCN(Cc3ccccc3)CC2)cc1.O=C(O)C(F)(F)F`: the Inhibition in test [1] was 97%; in test [2], 28%; in test [3], 17%.
